Screening data (PubChem)
In the library only some 6% were active in any assay of this set; here they are far more common.
DRD3 agonist: qHTS of D3 Dopamine Receptor Agonist: qHTS; D(3) dopamine receptor (Homo sapiens), P35462; D3R DiscoveRx beta-arrestin cells, luminescence, 90 min; max activation, %; hit rate 0.58% among 410,000; in the data active = max activation above about 30%; note: 0% is about no effect
Target sequence (P35462 whole entry, looked up): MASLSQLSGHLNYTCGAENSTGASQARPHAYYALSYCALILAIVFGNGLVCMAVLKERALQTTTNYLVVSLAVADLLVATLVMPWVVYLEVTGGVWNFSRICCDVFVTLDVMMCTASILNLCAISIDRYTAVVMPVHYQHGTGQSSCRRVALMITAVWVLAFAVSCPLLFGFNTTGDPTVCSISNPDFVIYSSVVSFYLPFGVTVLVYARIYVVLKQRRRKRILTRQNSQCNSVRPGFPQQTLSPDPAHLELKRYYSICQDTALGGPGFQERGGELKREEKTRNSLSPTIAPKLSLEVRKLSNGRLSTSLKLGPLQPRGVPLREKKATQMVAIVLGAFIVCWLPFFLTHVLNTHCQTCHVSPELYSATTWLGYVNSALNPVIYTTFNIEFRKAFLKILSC
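Agonist mode: compounds and dopamine controls were applied to plated cells for 90 min at 37 degrees C after an overnight attachment at 1500 cells/well. Luminescent read-out followed 30 - 60 minutes at room temperature with DiscoveRx detection reagent.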
D1 agonist: Allosteric Agonists of the Human D1 Dopamine Receptor: qHTS. D(1A) dopamine receptor (Homo sapiens), P21728. HEK293 T-REx D1 cells, calcium flux, agonist mode. activation, % at 2 µM. hit rate 1% among 360,000. AID 504660, 2011; in the data active = activation above about 30%; note: 0% is about no effect
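Agonism was scored from calcium flux recorded over 180 s (1 read/s) after pintool compound addition, following a 10-cycle baseline. Cells were inducible force-coupled HEK293 TREx D1, plated overnight at 30 C and loaded with no-wash calcium dye.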
D1 PAM: Potentiators of Human D1 Dopamine Receptor: qHTS. D(1A) dopamine receptor (Homo sapiens), P21728. HEK293 TREx D1 cells, calcium flux, dopamine EC20 potentiation. potentiation, % at 10 µM. hit rate 0.036% among 360,000. AID 504651, 2011; in the data active = potentiation above about 30%; note: 0% is about no effect
D3 antag: qHTS of D3 Dopamine Receptor Antagonist: qHTS. D3R cells, DiscoveRx beta-arrestin luminescence, antagonist mode; stronger effect = lower value. max response, negative = inhibition, %. hit rate 2.5% among 360,000. AID 652054, 2013; in the data active = max response below about -50%; inconclusive = no clear call, values can overlap the other calls; note: % is set by controls: 0 for no effect and ±100 for the full control effect
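Cells plated overnight at 1500 cells/well, then exposed to library compounds with dopamine controls for 90 minutes at 37 degrees C. DiscoveRx reagent added for 30–60 minutes at room temperature; luminescence read, quantitative HTS format.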
D1 antagonist: Antagonist of Human D 1 Dopamine Receptor: qHTS | D(1A) dopamine receptor (Homo sapiens), P21728 | HEK293 TREx D1 cells, calcium flux, dopamine EC80; stronger effect = lower value | activity change, negative = inhibition, % at 10 µM | hit rate 3.2% among 360,000; in the data active = activity change below about -30%; note: % is set by controls: 0 for no effect and ±100 for the full control effect
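Kinetic fluorescence of a calcium dye serves as the read-out. D1-expressing Hek293 Trex cells, induced overnight at 30 C, are exposed to compound for 180 s before an EC80 dopamine addition, then read 180 s further.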
Chronic BCR inh: qHTS Assay to Find Inhibitors of Chronic Active B-Cell Receptor Signaling; Potency, µM (series often up to 46.1 µM), for the others: at the highest dose activity change, negative = inhibition, usual class: inhibitors; hit rate 0.05% among 340,000; ABC-DLBCL IkBa-CBG/CBR reporter, luminescence ratio, 4 h; AID 493014, 2011; active = well fitted inhibition curve with a large enough effect in the signal ratio, with a control signal flat, not every such curve was filed as active; inconclusive = small, poorly fitted or top-dose-only effect, or effect the other way, or a change in a side signal; the % refers to the signal ratio;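 note: potency is the fitted concentration of half-maximal effect; plate controls were basal doxycycline-induced cells for no effect and cells given 10 µM MG132 for full effect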
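Concentration-response series (up to 46 uM) were applied to TMD8 dual-reporter cells for 4 h at 37C with doxycycline. Green/red ratio, after filter-overlap correction, defined %Activity; red signal alone was normalised to basal cells and zero luminescence.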
* marks the source's active call; other numbers are inactive results; ? = inconclusive; . = no result shown; ! = not confirmed by another sample.

SMILES	DRD3 agonist	D1 agonist	D1 PAM	D3 antag	D1 antagonist	Chronic BCR inh
Cc1nc2c(OCc3cc(Cl)cc(Cl)c3)cccn2c1N(C)C(=O)CCC1CCCC1	1	.	.	?	.	.
Cc1nnsc1C(=O)Nc1ccc(S(=O)(=O)N2CCC(C)CC2)cc1	3	21	-9	-1	-48*	-3%
CCC(C)[C@@H](NC(=O)OC(C)(C)C)c1nnc(S(=O)(=O)Cc2cccc(C)c2)o1 (stereo not given in full)	-26	4	-6	-54*	-7	?
Cc1ccsc1C1Nc2ccc3ncccc3c2C2=C1C(=O)CC(C)(C)C2 (stereo not given)	-16	5	7	?	-6	?
COCCCNc1nc2c(c(=O)[nH]c(=O)n2C)n1CCCc1ccccc1	-2	1	-3	-5	-2	1%
COc1ccc(OCCSc2nnc(CCNC(=O)c3ccc(Cl)c(Cl)c3)n2C)cc1	-21	1	-5	18	-36*	-1%
Cc1oc(-c2cc(F)ccc2F)nc1CN1CCCN(C(=O)c2ccco2)CC1	-16	0	6	-81*	0	1%
COc1ccc(NC(=O)CCC(=O)OCc2ccc(C(=O)Oc3ccc(Cl)cc3)cc2)cc1	5	3	-6	?	-31*	?
Cn1sccc1=O	-17	1	3	-71*	5	-29%
Cc1ccc(C)c(-c2csc(-c3c(N)c(C(=O)c4ccc5c(c4)OCO5)n4ccccc34)n2)c1	-7	14	2	.	-3	.
CCc1cc2c(-c3ccccc3)cc(=O)oc2cc1OC(C)C(=O)NCC1CCC(C(=O)O)CC1 (stereo not given)	44*	1	2	114	-11	3%
Cc1ccc2sc(N(Cc3cccnc3)C(=O)CCS(=O)(=O)c3ccccc3)nc2c1C	-4	31*	-2	.	.	?
O=C(O)COc1ccccc1/C=N/NC(=O)c1cc(-c2ccc(Cl)cc2)nc2ccccc12	-13	1	-7	-23	-4	8%
O=C(CN1C(=O)C2C3C=CC(C3)C2C1=O)Nc1ccc(C(=O)O)cc1 (stereo not given)	10	6	-3	-19	-30*	1%
CN(C)c1ccc(/C=C/c2cc[n+]([O-])cc2)cc1	.	73*	-5	.	23	?
COc1ccc(N2CCN(c3ncnc4onc(C)c34)CC2)cc1	0	21	-9	.	-36*	.
COc1ccc(-c2nc(-c3ccc(O)cc3O)cs2)cc1OC	39*	6	0	47	-1	-4%
COCCNc1ncnc2c1cnn2-c1cc(Cl)ccc1C	6	-4	-2	.	-9	-1%
CN(CC(=O)Nc1ccc(F)c(F)c1F)C(=O)c1ccc(N2CCCC2=O)cc1	-2	.	.	12	.	0%
CCN(CC)S(=O)(=O)c1ccc(-c2nnc(SCC(=O)N3CCOCC3)o2)cc1	-7	2	-1	-63*	-6	6%
Cc1cc2cc3c(=O)[nH]c(=O)cc-3n(CC(O)C(O)C(O)CO)c2cc1C (stereo not given)	-24	.	.	-97*	.	.
Cc1n[nH]c(C)c1CCCCOc1ccccc1	-4	15	-8	-3	-32*	-2%
CNc1ccc(-c2cccc(C#N)c2)cn1	11	.	.	7	.	.
Cc1ccc2cccc(S(=O)(=O)Nc3c(C)n(C)n(-c4ccccc4)c3=O)c2n1	-14	4	-1	11	-5	-3%
COc1ccc(F)cc1C(=O)C1CCCN(C(=O)c2ocnc2C)C1 (stereo not given)	-4	1	-1	1	-32*	12%
SMILES	DRD3 agonist	D1 agonist	D1 PAM	D3 antag	D1 antagonist	Chronic BCR inh
COc1ccc(C(=O)Nc2ccc3c(c2)nc(CN2CCCC2)n3C)cc1	45*	4	-4	-17	6	-6%
OCC1(CCc2ccccc2)CCCN(CCCc2ccccc2)C1 (stereo not given)	-22	-1	1	-70*	36	0%
COc1ccccc1N1CCN(CCCCOc2cccc3ccccc23)CC1	10	1	-4	-69*	3	-19%
CN(C)CCNc1oc(COc2ccc(-c3ccccc3)cc2)nc1C#N	-20	40*	-3	-20	-8	2%
O=C(NCCN1CCC(n2c(=O)[nH]c3ccccc32)CC1)c1cc(F)cc(F)c1	-11	.	.	-101*	.	.
O=C(NC1CCCC1)C(c1ccsc1)N(C(=O)Cc1cccs1)c1cccc(F)c1 (stereo not given)	-5	5	-9	-3	-32*	14%
Cc1nc2c(C(=O)NCCc3ccc(Cl)cc3)cnn2c(C)c1Cc1ccc(F)cc1	-9	6	2	.	22	15%
O=C(Nc1sc2c(c1C(=O)O)CCC2)c1ccccc1	-3	-1	5	-52*	-6	?
CCc1ccc(/C=C2/SC(=S)N(CCC(=O)Nc3cccc(C(=O)O)c3)C2=O)cc1	-9	68*	2	12	9	?
CC1=C(C(=O)Nc2ccc(C)cc2C)C(c2sccc2C)n2ncnc2N1 (stereo not given)	-2	5	0	.	-4	.
O=C(OCC(=O)N1CCOCC1)c1cncc(Br)c1	-2	.	.	-1	.	.
CC(=O)c1nc(N2C(=O)CC(Cc3cccc(C)c3)C2=O)sc1C (stereo not given)	8	4	-5	-55*	-53*	5%
Cc1nnc2c3ccccc3nc(N3CCN(c4cccc(Cl)c4)CC3)n12	10	1	1	.	8	.
O=[N+]([O-])c1ccccc1OCCN1CCCC1	-13	5	-4	-61*	-38*	0%
CCOC(=O)c1c(C)n(C)c2ccc(OC)c(NC(=O)CCN3CCC(Cc4ccccc4)CC3)c12	-21	9	-4	-120*	-36*	-22%
Cc1cccc2c1Sc1ccc(Cl)cc1CC2N1CCNCC1 (stereo not given)	-17	.	.	-53*	.	.
CCOc1ccc(NC(=O)CCN2CCN(c3ccccc3F)CC2)cc1	13	1	-9	?	-16	-9%
Cc1ccc(NC(=O)C2CCN(S(=O)(=O)c3cccs3)CC2)cc1	-6	22	-11	-20	-37*!	1%
COC(=O)c1c(N)n(-c2cc(Cl)cc(Cl)c2)c2nc3ccccc3nc12	7	0	0	.	6	.
COc1ccccc1CNS(=O)(=O)c1cc(-c2cc(C)no2)ccc1C(C)C	-4	18	-6	-3	-38*	-1%
O=C(NCc1ccc2c(c1)CCN2C(=O)c1ccncc1)c1ccccc1F	-12	12	1	.	-1	-3%
O=C1CCN(Cc2ccccc2)C=C1c1ccc(Cl)cc1	-3	.	.	0	.	-1%
Cc1c(C(=O)Nc2ccccc2)sc2nc(-c3cc4ccccc4oc3=O)[nH]c(=O)c12	-6	3	0	.	5	.
CCOc1ccccc1OCCOCCN1CCN(Cc2ccccc2)CC1	-19	2	2	?	-5	0%
